CHOP inh – inhibitors of CHOP induction in ER stress response. CHO-K1 CHOP-promoter luciferase, tunicamycin-induced, 15-18 h. inhibition, % at 10 µM. 220,000 tested, 3.8% active;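 active = compounds that reduced the stress-induced luciferase reporter signal by more than about 70% of percent inhibition, limit read from the data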;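 also: 0% = tunicamycin plus vehicle and 100% = wells without tunicamycin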
L major viab – inhibitors of Leishmania major promastigote growth | Leishmania major promastigotes, resazurin fluorescence viability | inhibition, % at 10 µM | 200,000 tested, 9% active; in the data active = inhibition above about 50%;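 also: promastigotes grown with compound for 44 hours at 28 °C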
RAM inhibit – blocks the yeast RAM network; S. cerevisiae dse1pr::URA3 reporter, 5-FOA growth OD615, 2 d; analog-sensitive cbk1-as2 kinase mutant strain; inhibition, % at 50 µM; 190,000 tested, 1.8% active; AID 868;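 active = inhibition above a set limit, 3 SD over mean compound inhibition, cut at about 8.4% in these data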;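 also: 0% = DMSO-only wells with no growth and 100% = 10 µM 1-NA-PP1 full growth; inhibition rescues growth on 5-FOA so higher OD means more RAM inhibition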
WT yeast gro inh – growth inhibition of WT yeast, mitochondrial fusion screen | inhibition, % at 10 µM | AID 1362 | mitochondrial fusion phenotypic screen, WT strain | 190,000 tested, 2.1% active; in the data active = inhibition above about 58%; tested in S. cerevisiae
RAM 5-FOA – restores 5-FOA growth of efflux-deficient yeast; shares compounds with RAM inhibit; S. cerevisiae efflux-deficient reporter strain, 5-FOA growth OD615, 2 days; max inhibition, %; 1,200 tested, under 10 active; call rule not given here;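 also: plate controls were vehicle for no effect and reference inhibitor for full effect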
* marks the source's active call; other numbers are inactive results; nt = not tested or not shown. Sampled rows, rich in hits. Any-hit rate of the full collection: about 13%.

SMILES	CHOP inh	L major viab	RAM inhibit	WT yeast gro inh	RAM 5-FOA
CCOc1cc(CN2CCCC(CNC(=O)c3ccc(F)cc3)C2)ccc1OC (stereo unspecified)	14	nt	nt	nt	nt
Cc1ccc(C)c(C(=O)COC(=O)c2cc([N+](=O)[O-])ccc2NCCO)c1	25	3	13*	60*	1
CC(C)NOC(=O)c1ccc(Cl)cc1	18	28	-1	8	nt
CC(=O)Nc1ccc(S(=O)(=O)Nc2nc3ccccc3nc2-n2ccc(=NC(=O)c3ccc(F)cc3)cc2)cc1	17	-5	12*	-10	2
COc1cc(/C=C(\C#N)c2ccccn2)ccc1OCc1ccc(Cl)cc1	1	7	12*	4	3
COc1ccccc1-c1nnc(SCC(=O)NC2CCS(=O)(=O)C2)n1CCc1ccccc1 (stereo unspecified)	-35	2	0	-8	nt
CCOC(=O)c1c(C)[nH]c(N=Nc2cccc(C)c2)c1C	71*	9	12*	73*	3
N#Cc1nc(COc2ccccc2)oc1N1CCN(c2cccc(Cl)c2)CC1	35	-7	12*	14	3
Cc1cccc(NC2=Nc3ccccc3N3C2=Nc2c(c(C)nn2-c2ccccc2)C3c2ccc(O)c(O)c2)c1 (stereo unspecified)	-5	-7	12*	19	9
CCc1ccc(C(=O)COC(=O)C(Cc2ccccc2)NC(=O)c2ccc(Cl)cc2)cc1 (stereo unspecified)	37	75*	17*	17	3
CCCCCOP(=O)(OCCCCC)C1(NS(=O)(=O)c2ccccc2)C=CC(=O)c2ccccc21 (stereo unspecified)	0	100*	12*	14	1
COc1ccc(NC(=S)N(CCC(C)C)C(C)c2ccncc2)cc1 (stereo unspecified)	-1	nt	nt	nt	nt
CCCCCCN(C(=O)CCCCCN1C(=O)NC(c2ccc(-c3ccccc3)cc2)C(C(=O)OCc2ccccc2)=C1C)C(C(=O)NCCCC)c1ccc(OCC(=O)OC)cc1 (stereo unspecified)	25	-6	13*	-4	6
CC(=O)N/C(=C/c1ccc2c(c1)OCO2)C(=O)NCCO	19	-5	1	-2	nt
O=[N+]([O-])c1ccccc1/C=C/C=N/n1c(-c2ccccc2F)n[nH]c1=S	27	nt	nt	nt	nt
O=C(O)C1C2CCCCC2=C2CCCCC2C1C(=O)c1ccccc1 (stereo unspecified)	18	nt	nt	nt	nt
O=C(COC(=O)/C=C/c1ccco1)NCCc1ccccc1	-2	-6	1	9	nt
O=C(CC12CC3CC(CC(C3)C1)C2)NC(=S)NCc1ccco1	-9	93*	15*	73*	3
Cc1ccc(S(=O)(=O)N2CCCCC2)cc1NC(=O)Cc1c[nH]c2ccccc12	5	19	1	-14	nt
COc1cccc(/C=C/C(=O)NCc2cn3cc(Cl)ccc3n2)c1OC	8	-5	1	-3	nt
O=C(CCCOc1ccc(Cl)cc1Cl)N/N=C/c1ccccc1	-12	3	12*	21	2
Cc1cc(C)cc(N(CC(=O)Nc2ccccc2-c2ccccc2)S(=O)(=O)c2ccccc2)c1	22	15	3	8	nt
COc1cc(CC(=O)NNC(=O)c2cc(C)oc2C)cc(OC)c1OC	20	-7	0	-12	nt
CCc1nnc(NC(=O)COc2ccccc2[N+](=O)[O-])s1	0	nt	nt	nt	nt
CC(C)NC(=O)NC(=O)COC(=O)c1ncc(Cl)c(Cl)c1Cl	-24	-5	0	-4	nt
SMILES	CHOP inh	L major viab	RAM inhibit	WT yeast gro inh	RAM 5-FOA
CCN(c1ccccc1)S(=O)(=O)c1ccc(Cl)c(C(=O)N(CC2CCCO2)C2CCS(=O)(=O)C2)c1 (stereo unspecified)	18	2	1	-6	nt
CCN(CC)S(=O)(=O)c1cccc(-c2nnc(SC(C)C(=O)NCCC3=CCCCC3)o2)c1 (stereo unspecified)	42	36	14*	-6	9
Cc1ccc(S(=O)(=O)N(CC(=O)Nc2ccccc2C(=O)O)c2cccc(Cl)c2C)cc1	-14	-7	14*	-10	4
CN(C(=O)COC(=O)c1sc2ccccc2c1Cl)C1CCCCC1	34	-11	14*	54	3
O=C(Nc1ccc(F)cc1)c1nc2c(nnn2Cc2cccc3ccccc23)c(=O)[nH]1	60	nt	nt	nt	nt
CCCC(c1nnnn1Cc1ccco1)N1CCN(c2cc(Cl)ccc2C)CC1 (stereo unspecified)	63	-1	21*	30	2
Clc1ccc(CSc2nnc(/C=C/c3ccccc3)o2)cc1	54	-9	13*	8	2
Cc1ccc(SCCNC(=O)c2ccc(C)c(S(=O)(=O)Nc3ccccc3C)c2)cc1	32	99*	17*	-9	3
CCOC(=O)CNC(=O)CSc1nc2cccnc2n1Cc1ccccc1	0	-2	2	17	nt
CCOc1ncccc1C(=O)OCc1ccc(Cl)cc1	31	-8	2	1	nt
Cc1ccc(C(=O)C(OC(=O)CCC(=O)Nc2cccc(C)c2)c2ccccc2)cc1 (stereo unspecified)	35	-5	13*	20	4
CC(C)c1ccc(/C=C(\c2nc3ccccc3[nH]2)S(=O)(=O)c2ccccc2)cc1	33	100*	19*	9	3
COc1cccc(N/C(SCc2ccccc2Cl)=C(/C#N)C(=O)NCc2cccs2)c1	-3	12	16*	15	3
Cc1cccc(OCc2nc(C#N)c(N3CCCC3)o2)c1	19	nt	nt	nt	nt
CCOC(=O)C1=C(Cc2ccc(OC)cc2)C(=O)c2ccccc2C1=O	95*	24	12*	21	3
Nc1nc2c(F)c(F)c(F)cc2s1	10	-11	1	17	nt
CCN(CC)CCN1C(=O)C(=O)/C(=C(/O)c2c(C)[nH]c(C(=O)OC)c2C)C1c1ccc(C)o1 (stereo unspecified)	8	nt	nt	nt	nt
N#Cc1nc(-c2ccc(OCc3ccccc3)cc2)oc1NCc1ccco1	-11	-4	16*	7	4
O=C(Cn1cnc2c(nnn2-c2cccc(Cl)c2)c1=O)NCc1ccccc1	12	-8	1	-7	nt
O=C(c1ccc(NC(=S)NCc2ccco2)cc1)N1CCOCC1	0	-4	0	3	nt
CCOc1ccccc1NC(=O)c1ccccc1-c1nc(-c2ccccc2)no1	3	16	12*	40	6
Cc1cc(C)c(C(=O)COC(=O)c2ccc([N+](=O)[O-])o2)cc1C	44	-2	4	30	nt
CCOC(=O)c1sc(C)c2c1NC(C)(c1cccs1)NC2=O (stereo unspecified)	36	10	2	48	nt
COc1cccc(/C=C2\SC(=S)N(C(Cc3ccccc3)C(=O)O)C2=O)c1 (stereo unspecified)	-8	-1	12*	-22	1
Cc1cc[n+]2cc(-c3cccc([N+](=O)[O-])c3)c(-c3cccc([N+](=O)[O-])c3)cc2c1	27	17	0	0	nt
COc1ccc(N2CCN(C(=O)c3ccccc3Br)CC2)c([N+](=O)[O-])c1	17	-5	0	24	nt
CCCCCCCCNC(=O)c1cccnc1SCC(=O)Nc1ccccc1OC	43	82*	12*	19	1
N#CC(c1ccc(F)cc1)c1ccc(C(=O)c2ccccc2)cc1 (stereo unspecified)	28	40	17*	16	4
Cc1ccc(Cl)cc1N1CCN(C(=S)NCCc2ccccc2)CC1	16	0	13*	66*	3

High-throughput results from PubChem BioAssay.
